Sampled rows, rich in hits. Any-hit rate of the full collection: about 1.9%.
Ins promoter up = MIN6 insulin promoter up-regulation | MIN6 insulin promoter-GFP reporter, high-content imaging; hits give high values | z-score at 5 µM | 0.3% of 190,000 active;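 active means z-score above 3 at 5 µM with at least 500 cells counted in the well; inconclusive means wells under 500 cells, flagged as cytotoxic or low count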
Autophagy HCS = modulators of autophagy; 0.98% of 190,000 active; calls only at 10 µM (by protocol); AID 463193; MEF GFP-LC3 puncta imaging; test concentration mostly 10 µM;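 active means percentage of spot-positive cells more than 3 SD above its plate mean, without a fluorescence outlier flag or 80% toxicity; inconclusive means no clear call, values can overlap the other calls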;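 further: spot-positive cell cutoff set from DMSO-treated cells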
Efa HMGR inh = inhibitors of class II HMG-CoA reductase from Enterococcus faecalis; purified E. faecalis HMGR, NADPH absorbance 340 nm kinetic; inhibition, % at 10 µM; 0.41% of 190,000 active; AID 1066;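 active means inhibition above a set limit, the median over all tested compounds plus 3 SD, cut at about 9.5% in these data; inconclusive means no clear call, values can overlap the other calls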;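 further: enzyme runs in reverse so mevalonate oxidation gives rising NADPH absorbance; 0% = complete reaction with DMSO and 100% = background rate lacking mevalonate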
INS promoter inh = TRM-6 insulin promoter activity inhibition | TRM-6 cells (human fetal islet line), insulin promoter-eGFP reporter, imaging; reporter expression induced with tamoxifen | inhibition, % at 2 µM | 0.9% of 130,000 active | AID 1273;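 active means inhibition above the mean plus 3 SD, with well images judged a real hit on visual review, cut at about 60% in these data, passing the limit was not always enough; inconclusive means inhibition over the cutoff but images rejected on review; inactive means inhibition not above the cutoff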
Active calls of the source: *; i = inactive; u = inconclusive; x = not tested or not shown; + = active, no number.

SMILES	Ins promoter up	Autophagy HCS	Efa HMGR inh	INS promoter inh
COc1ccc(NS(=O)(=O)c2cc([N+](=O)[O-])ccc2N/N=C\c2c(C)[nH]c3ccccc23)cc1	x	+	-9.0	x
Cc1nn(CCC#N)c(N)c1C1(O)C(=O)Nc2c(Cl)cc(Cl)cc21 (configuration not stated)	-0.16	x	x	x
O=C(CSc1ccc(-c2ccco2)nn1)c1ccccc1	-0.34	i	-3.9	x
COc1ccc(-c2nnn(CC(=O)N3CCN(c4ccccc4OC)CC3)n2)cc1	x	+	-3.2	2.3
Cc1ccc(NC(=O)c2ccc3c(c2)OCCO3)cc1S(=O)(=O)Nc1cccc(Cl)c1	x	i	-9.6	x
Cc1ccccc1C(=O)c1cccn1CC(=O)NCCC1=CCCCC1	0.16	i	-5.3	-66.7
COc1cccc2c1OC1(C)CC2/C(=C(\C)O)C(=O)N1 (configuration not stated)	0.46	i	2.6	90.9*
CC(=O)Nc1ccc(NC(=O)c2cccc3c2-c2ccccc2C3=O)cc1	0.06	i	-3.9	75.0*
Cc1ccccc1C(=O)c1cccn1CC(=O)NCCN1CCN(c2cccc(C)c2C)CC1	-1.17	+	1.5	-53.3
CC1(C)Cc2nc(NCCN3CCOCC3)c(C#N)cc2CO1	0.29	i	-1.1	29.4
CSc1nc(-c2ccccc2)cn1-c1ccc(NC(C)=O)cc1	1.49	i	9.8*	54.5
CC1=NN(C(=O)c2ccoc2C)C(O)(C(F)(F)F)C1 (configuration not stated)	0.13	x	x	x
CSc1nc2ccccc2n1C(=O)Oc1ccccc1	-0.13	i	-2.0	86.7*
Cc1ccccc1S(=O)(=O)NCc1ccc(N2CCN(C)CC2)cc1	-0.81	x	x	x
COc1ccc2nc(NC(=O)c3cccc(S(=O)(=O)N4CCOCC4)c3)sc2c1	-0.9	i	1.1	74.3*
O=C(Cc1csc(-c2ccccc2)n1)NCc1cccs1	-0.26	i	11.2*	-66.7
Cc1ccc(C2=NNC3(CCOC(C)(C)C3)S2)cc1 (configuration not stated)	0.39	i	-2.3	x
CCOC(=O)c1nc(NCCc2ccccc2)sc1C	-0.7	i	10.8*	33.3
O=C(c1ccccc1)c1ccc(OCCOCCN2CCN(Cc3ccccc3)CC2)cc1	-1.16	i	-3.7	x
CN(Cc1cn(-c2ccccc2)nc1-c1ccc2c(c1)OCO2)Cc1nccn1C	-0.62	+	-2.2	x
CCCOc1ccc(-c2nnn(CC(=O)N3CCCC(C)C3)n2)cc1 (configuration not stated)	-1.87	x	x	x
CCCCCn1nc(C(=O)OCC(=O)c2c(N)n(C)c(=O)n(C)c2=O)c2ccccc2c1=O	x	i	-3.6	71.4*
O=C(O)CSCCC(=O)Nc1ccc(F)cc1	0.89	+	3.3	x
Cc1cc(C)c(S(=O)(=O)ON2C(=O)c3ccccc3C2=O)cc1C	x	i	-0.5	-22.2
Cc1ccc(C)c(NC(=O)CSc2nc3ccc(N4C(=O)c5ccccc5C4=O)cc3s2)c1	1.96	i	-1.0	-2.8
SMILES	Ins promoter up	Autophagy HCS	Efa HMGR inh	INS promoter inh
Cc1ccc(C(O)P(=O)(OCc2ccccc2)c2ccc(N(C)C)cc2)cc1 (configuration not stated)	-0.11	x	x	x
Cc1nnc2sc(SCC(=O)Nc3ccc(Cl)cc3)nn2c1=O	0.31	i	1.0	16.7
Cn1c(N)c(C(=O)COC(=O)CCCc2nc3ccccc3s2)c(=O)n(C)c1=O	0.4	+	-8.3	0.0
Cc1nc2c(O)cccc2cc1CO	0.09	x	x	x
O=C(O)c1ccc2c(=O)n(-c3ccccc3F)c(=S)[nH]c2c1	x	i	2.3	-35.0
CSCCC(NS(=O)(=O)/C=C/c1ccccc1)C(=O)O (configuration not stated)	-0.23	i	10.3*	-57.1
Clc1ncnc2scc(-c3ccc(Br)cc3)c12	0.24	i	-1.6	41.4
N#CCSc1ccc(-c2nc3ccccc3[nH]2)cn1	x	i	-1.2	89.7*
Cc1ccc(C)c(N2CCN(CCCNC(=O)Cn3cccc3C(=O)c3ccccc3C)CC2)c1	-0.45	+	-3.2	-92.9
O=C(CCS(=O)(=O)c1ccc(Br)cc1)N1CCN(c2ccccc2)CC1	0.26	+	-3.4	x
Cc1ccc(O)c(C(=O)c2cnc3c(c2)c(-c2ccc(F)cc2)c(C#N)c(=O)n3C)c1	-0.47	i	-0.2	x
Fc1ccccc1NC(=S)N(CCN1CCCCCC1)Cc1cccs1	0.05	i	-5.6	-26.7
CC(=O)c1sc2nc(C)cc(C)c2c1N	0.33	i	-1.3	76.9*
CCOc1cc(/C=C2/NC(=O)NC2=O)cc(Br)c1OCc1ccc(C(=O)O)cc1	1.69	+	-2.8	41.7
CN1CCN(CC(=O)n2c3c(c4ccccc42)CCCC3)CC1	-0.16	+	-1.0	x
COc1ccc(CCNC2=CC(=O)N(c3ccc(F)cc3)C2=O)cc1	-0.67	i	14.4*	25.0
Cc1cccc(OCCNc2nc3c(c(=O)n(C)c(=O)n3C)n2C)c1	4.22*	i	0.1	-14.3
COc1cc(/C=C\C(=O)NCc2ccc3[nH]c(C)cc3c2)cc(OC)c1OC	0.3	i	-3.6	65.8*
COc1ccc(NC2=C3CC(C)CC=C3N(c3ccc(OC)cc3)C2=O)cc1 (configuration not stated)	-0.34	i	-1.0	x
NC(=O)c1ccc(NC(=O)Cc2csc(-c3ccccc3)n2)cc1	x	i	5.2	50.0
CCOC(=O)C1CCN(Cc2cnc(Oc3ccc(N)cc3)s2)CC1	0.91	i	-8.2	-33.3
Cc1ccccc1CS(=O)(=O)c1nnc([C@H](Cc2ccccc2)NC(=O)OC(C)(C)C)o1	1.42	i	-0.9	78.1*
CCc1nc(Nc2ccncc2)c2oc3ccccc3c2n1	-1.92	i	-2.4	2.9
Cc1ccc(S(=O)(=O)ON2C(=O)c3ccccc3C2=O)c(C)c1	0.28	i	17.1*	8.8
Cc1cccc(N2CC(=O)N(c3cccc(C)c3)CC2=O)c1	1.07	i	-0.8	x
SMILES	Ins promoter up	Autophagy HCS	Efa HMGR inh	INS promoter inh
CC1CCN(c2nc3c(cc2C#N)COC(C)(C)C3)CC1	-0.02	i	9.7*	x
CCOC(=O)CSc1ccc(-c2nc3ccccc3[nH]2)cn1	0.72	i	-2.5	57.1
COc1ccccc1NS(=O)(=O)c1cc([N+](=O)[O-])ccc1N/N=C/c1sc(N2CCOCC2)nc1-c1ccccc1	x	+	-7.5	x
c1ccc2c(c1)ncn2-c1ccc(-c2ccnc3ncnn23)cc1	-0.39	+	1.7	x
CS(=O)(=O)N(CC(=O)N/N=C/c1ccc(OCC(=O)N2CCOCC2)cc1)c1ccccc1Cl	0.03	i	-1.8	38.5
COc1cccc(N2CC(=O)N(c3cccc(OC)c3)CC2=O)c1	-0.38	i	9.7*	x

Screening results as filed in PubChem BioAssay.
